mHTT CaM bind: mHTT-calmodulin interaction abrogation | 190,000 compounds, 3.6% hits | inhibition, % at 15 µM | AlphaScreen His-mHTT/GST-CaM binding, luminescence;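 note: 0% = both proteins with DMSO and 100% = one protein alone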
Pf apPOL block: Pf-apPOL DNA polymerase inhibition; Recombinant Pf-apPOL, molecular beacon fluorescence, 1.5 h; inhibition, % at 10 µM; 210,000 compounds, 0.25% hits; AID 1794808
* hit, by the source's call; i = inactive; . = no result shown. Sampled rows, rich in hits. Any-hit rate of the full collection: about 3.5%. Cut-off read from the data, not from the text of the source: active = inhibition above about 50%; inactive = the rest.

SMILES	mHTT CaM bind	Pf apPOL block
COc1ccc(C(=O)NC(Nc2ccc(Br)cc2)C(Cl)(Cl)Cl)cc1 (stereo not drawn)	3	7
Cn1ccnc1SCc1cc(=O)c(OC(=O)CC2CCCCC2)co1	14	-4
O=C(Nc1ccc(-c2ccc(NC(=O)Nc3cccnc3)cc2)cc1)Nc1cccnc1	10	3
COc1ccc(-c2csc(Nc3cc(C)ccn3)n2)cc1OC	47	2
Cc1ccc(C(C(=O)Nc2ccc(C(C)C)cc2)N(Cc2ccco2)C(=O)c2cnccn2)cc1 (stereo not drawn)	69*	-9
CCOc1cccc(C2Oc3ccccc3C3CC(c4cccs4)=NN32)c1O (stereo not drawn)	50*	-4
COc1cccc2c1OC(c1ccc(F)c(F)c1)N1N=C(c3ccco3)CC21 (stereo not drawn)	14	-18
CC(=O)N1c2ccc(S(=O)(=O)NC(C)(C)C)cc2CC1C (stereo not drawn)	4	-2
CCc1cc2c(=O)c(-c3ccc(Br)cc3)coc2cc1OC	-5	-2
O=C(Nc1nnc(-c2ccc(F)cc2)o1)c1ccc(S(=O)(=O)N2CCc3ccccc3C2)cc1	4	-67
Cc1ccc(-c2nnc(Cc3nc(-c4cccc(C(F)(F)F)c4)no3)o2)cc1	-10	0
CN(C)c1cccc(C(=O)NCC2CCN(c3cc(-c4ccccn4)[nH]n3)CC2)c1	55*	0
COc1ccccc1N1COc2ccc(F)cc2C1	47	5
O=C1CCCC2=C1C(c1ccccc1)C1C(=O)c3ccccc3C1=N2 (stereo not drawn)	37	4
COc1ccc(C(=O)c2c(C)oc3ccc(O)cc23)cc1OC	-1	5
Fc1ccc(Cn2cc(-c3noc(C4CCCC4)n3)nn2)cc1	-15	-2
Cc1ccc(C)c(C2Nc3ccccc3NC3=C2C(=O)CC(c2cccs2)C3)c1 (stereo not drawn)	45	-3
Cc1ccccc1CNC(=O)C1(C)CCCN(S(=O)(=O)c2cccc(Cl)c2C)C1 (stereo not drawn)	61*	-3
Cc1ccc(-c2cc(C(=O)Nc3cccnc3)c3ccccc3n2)o1	32	7
O=C(c1ccc2c(c1)C1C=CCC1C(c1ccc(Cl)cc1)N2)N1CCOCC1 (stereo not drawn)	83*	-1
Cc1cc(C(=O)Nc2nnc(-c3cccs3)o2)no1	-1	7
Cc1cccc(N2CCN(C(=O)c3cn4c(n3)CN(CC(C)C)CC4)CC2)c1C	71*	-8
O=C(Nc1cccc(-c2ccc3nncn3n2)c1)c1ccc(N2CCCC2)nn1	-9	-5
COc1cccc(Nc2cc(C(=O)N3CCCCC3)nc3ccc(OC)cc23)c1	2	-1
COc1cc(-c2c(C#N)c(N)nc3sc(C(N)=O)c(N)c23)cc(OC)c1OC	65*	-5
SMILES	mHTT CaM bind	Pf apPOL block
CC(C)C(=O)N(CC(=O)Nc1ccon1)C1CCCCC1	-2	-3
O=C1NC(=O)/C(=C/c2ccccc2OCc2ccc([N+](=O)[O-])cc2)S1	1	-2
c1coc(C2Oc3ccccc3C3CC(c4cccs4)=NN32)c1 (stereo not drawn)	92*	-9
O=C(/C=C/c1ccccc1)Nc1c2c(nn1-c1cccc(Cl)c1)CSC2	53*	-3
O=C(Nc1c2c(nn1-c1ccc([N+](=O)[O-])cc1)CSC2)c1cccs1	55*	-4
CCSc1nnc2c(n1)OC(c1cn[nH]c1-c1ccccc1)Nc1ccccc1-2 (stereo not drawn)	7	-6
N#Cc1c(Nc2ccc(F)cc2)sc2c(O)cc(=O)[nH]c12	51*	-3
CCCc1ccc(S(=O)(=O)N2CCC(c3nc4cccnc4n3CC)C2)cc1 (stereo not drawn)	11	-5
Nc1ccc2nc(/C=C/c3nc4ccc(N)cc4[nH]3)[nH]c2c1	53*	80*
O=S(=O)(Nc1ccc(F)cc1F)c1ccc2[nH]c3c(c2c1)CCCC3	91*	-2
COCCNC(=O)c1cc2nc(-c3ccc([N+](=O)[O-])cc3)cc(C(F)(F)F)n2n1	-5	-4
O=C(Cc1cccc(F)c1)N1CCCC(c2ccnc(Nc3ccccc3)n2)C1 (stereo not drawn)	90*	0
COc1ccccc1N1CCN(Cc2cc(OC)c(O)c([N+](=O)[O-])c2)CC1	-2	-7
CCC(C)(C)C(=O)N1CC(C)C(c2nc(-c3ccccc3)no2)C1 (stereo not drawn)	-9	-6
CN1C(=C(O)c2ccccc2)C(=O)c2ccccc2S1(=O)=O	-3	-4
COc1ccc2c3c(ccc2c1)-c1[nH]c2ccccc2c1CC3	44	.
CSc1nnc2c(n1)OC(/C=C/c1ccco1)Nc1ccc(Br)cc1-2 (stereo not drawn)	92*	-3
COc1ccc(NC(=O)CC2(C)NN=C(c3ccccc3)S2)c(OC)c1 (stereo not drawn)	73*	-25
CS(=O)(=O)N(CC(=O)N1CCc2ccccc2C1)c1ccc(Cl)cc1	-1	2
CC(C(=O)Nc1cccc2c1C(=O)c1ccccc1-2)N1C(=O)C2C3C=CC(C3)C2C1=O (stereo not drawn)	61*	-1
COc1ccc(C=Nc2ccc3c(c2)nc(C)n3C)cc1	6	69*
Cn1cc(CCC(=O)NCc2cccs2)c2ccccc21	-1	-14
COc1ccc(NC(=O)N2CCC3(CC2)Nc2cc(F)ccc2-n2cccc23)c(OC)c1	61*	-1
CC(C)(C)c1ccc(C(=O)NCc2ccccn2)cc1	3	-6
CC(=O)NC1CCCc2c1[nH]c1ccc(C)cc21 (stereo not drawn)	5	99*
SMILES	mHTT CaM bind	Pf apPOL block
Cc1nc(C(=O)NCCN2CCC(N3CCCCC3)CC2)c(C)n1C1CCN(C)CC1	10	-8
O=C(NCCc1ccc(F)cc1)C1CC(=O)N(CCc2c[nH]c3ccc(Cl)cc23)C1 (stereo not drawn)	8	-2
Cc1cccc(Sc2nccnc2N2CCCC(C(=O)NCc3ccc(C)o3)C2)c1 (stereo not drawn)	25	-3
O=C(NCCN1CCCC1)C1=C2CCCN2c2ccc(F)cc2S1(=O)=O	-3	0
COc1cc(O)c(C(CCN2CCCC(C)C2)c2ccc3c(c2)OCO3)c(OC)c1 (stereo not drawn)	33	7
COc1cccc(CC(=O)N2CCC(c3noc(-c4cccc(OC)c4)n3)CC2)c1	-1	5
O=S(=O)(Cc1nc(C=Cc2cc(C(F)(F)F)cc(C(F)(F)F)c2)no1)c1ccc(Cl)cc1	.	6
COc1ccccc1C(=O)Nc1cc(-c2nn(C)c(=O)c3ccccc23)ccc1N1CCOCC1	-4	-8
Cc1sc2ncnc(Nc3ccc(N4CCCCC4)cc3)c2c1C	24	4
COc1nc(-c2cccs2)cc(-c2ccc(C)cc2)c1C#N	-36	53*
CCOC(=O)Oc1ccc2oc(-c3ccc(OC)cc3)c(C(=O)OCC)c2c1	-16	-3
COc1ccc(C(=O)N2CCCC(c3ccnc(Nc4cccc(F)c4)n3)C2)c(OC)c1 (stereo not drawn)	-8	-5
Clc1cccc(C2Oc3ccccc3C3CC(c4ccccc4)=NN32)c1Cl (stereo not drawn)	-9	.
CCCc1cnc(N2CCN(S(=O)(=O)c3ccc(C#N)cc3)CC2)nc1	.	-4
CC(=O)n1cc(/C=C2\C(=O)NN(c3ccccc3)C2=O)c(-c2ccc(F)cc2)n1	54*	-2
CCNc1cc(N2CCCC(CCC(=O)Nc3ccc4c(c3)OCCO4)C2)ncn1 (stereo not drawn)	19	-5
O=C(c1ccc([N+](=O)[O-])cc1Cl)N1CCc2ccccc21	10	3
COCCNC(=O)Cn1nc(-c2ccc(Cl)cc2)c2ccccc2c1=O	1	76*
CC(=O)NC1=C(N2CCN(c3ccccc3)CC2)C(=O)c2ccccc2C1=O	45	-7
